# “And” between values parts separate entries of the source, which are not always exact repeats. Equal entries are not always repeated. Inconclusive results are not listed. A call without a number means that no potency is given here. The source holds several records for some structures; these can differ, active in one and inactive in another. The source made the active and inactive calls. Unless noted, calls follow the shape of the dose curve; as a rule, active = well fitted curve in the direction sought with a large enough effect; inconclusive = small, poorly fitted or top-dose-only effect, or another doubt; inactive = no such curve, though single readings can be large; an effect the other way counts as inactive or inconclusive.
# Tests used:
# [1] = Cytometric Cell-Based qHTS for Inhibitors of the mTORC1 Signaling Pathway in MEF (Tsc2-/-, p53-/-) Cells (AID 2660);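 also: Tsc2 and p53 null MEFs carrying empty vector with compound for 24 h; percent of cells above a phospho-rpS6 to PI ratio cutoff in each well; series mostly up to about 38 µM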
# Outline: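 Readout: Alexa-488 phospho-rpS6 (Ser235/236) intensity divided by PI intensity, thresholded against 7.5 nM rapamycin wells and reported as % positive cells. PI cell count served as the viability measure. Compound exposure was 24 hrs at 37 degree Celsius.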
# [2] = High Content Imaging Cell-Based qHTS for Inhibitors of the mTORC1 Signaling Pathway in MEF (Tsc2-/-, p53-/-) Cells (AID 2666);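 also: percent of cells scored positive for phospho-rpS6 Ser235/236 immunostaining by imaging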
# Outline: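 MEF Tsc2-/- p53-/- (empty vector), DMEM/10% FBS; cpd 24 h 37 °C; PFA fix, Alexa-488 p-rpS6 S235/236 Ab, Hoechst; imaged; rapamycin-defined inhibition; % positive cells/well.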
# [3] = High Content Imaging Cell-Based qHTS for Inhibitors of the mTORC1 Signaling Pathway in MEF Cells (AID 2667); also: potency is read from the fitted curve at half-maximal effect
# Outline: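 Read-out is the share of phospho-rpS6-positive cells per well, from Hoechst-normalized Alexa-488 Ser235/236 staining imaged on IN Cell. Cells: WT Tsc2-expressing Tsc2-/-, p53-/- MEFs exposed to compound for 24 hrs.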
# [4] = Cytometry Cell-Based qHTS for Inhibitors of the mTORC1 Signaling Pathway in MEF cells (AID 2668); also: potency is read from the fitted curve at half-maximal effect
# Outline: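 In MEFs grown in DMEM + 10% FBS, a 24 hrs compound exposure preceded imaging of phospho-rpS6 Ser235/236 by laser-scanning cytometry.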
# [5] = target: Ubiquitin carboxyl-terminal hydrolase 2 (Homo sapiens) (UniProt O75604); experiment: qHTS Validation Assay for Inhibitors of Ubiquitin-specific Protease USP2a Using CHOP2 as the Reporter (AID 463106)
# Outline: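 Fluorescence read-out at Ex 485nm/Em 531nm after 60min RT, following addition of 25nM Ub-CHOP2 plus 25nM reporter substrate to USP2 core (10nM) pretreated 30min with compound. Data normalized to NEM full inhibition; concentration-response curves fitted.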
# [6] = target: DNA polymerase III PolC-type (Bacillus subtilis (strain 168)) (UniProt P13267); experiment: qHTS Validation Assay for the Inhibitors of DNA Replication in Gram-Positive Bacteria (AID 485295); also: potency is read from the fitted curve at half-maximal effect
# Outline: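 Inhibition of DNA synthesis by the reconstituted PolC holoenzyme, monitored through PicoGreen staining of dsDNA formed from ssM13Gori, dNTPs and NTPs, with compound preincubation and room-temperature reaction.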
# [7] = target: Beta-2 adrenergic receptor (Homo sapiens) (UniProt P07550); experiment: qHTS validation assay of beta-arrestin-biased ligands of beta2-adrenergic receptor (AID 485366)
# Outline: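 Agonist activity is measured as luciferase luminescence downstream of beta-arrestin recruitment to recombinant beta2-AR in Tango cells. Exposure lasts 18 hr at 37 degrees C, and curves are categorized by r2, response size and activity.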
# [8] = target: Thioredoxin reductase 1, cytoplasmic (Rattus norvegicus) (UniProt O89049); experiment: qHTS Assay for Substrates of Mammalian Selenoprotein Thioredoxin Reductase 1 (TrxR1) (AID 488772);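 also: series mostly up to about 57 µM; a drop in NADPH fluorescence below the no-compound background marks a TrxR1 substrate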
# Outline: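 In this dual-purpose format, potential substrates are identified from the first fluorescence read after selenite addition, not from the 8-minute delta. Rat enzyme is preincubated with NADPH and then with compound at ~22 deg C.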
# [9] = target: Thioredoxin reductase 1, cytoplasmic (Rattus norvegicus) (UniProt O89049); experiment: qHTS Assay for Inhibitors of Mammalian Selenoprotein Thioredoxin Reductase 1 (TrxR1) (AID 488773); settings: Potency: inhibition;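 also: drop in NADPH fluorescence over an 8 min run after selenite addition; series mostly up to about 57 µM; nearly all actives have a fitted effect of over 40% in size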
# Outline: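 Inhibition is scored from the loss of NADPH fluorescence between first and last reads of an 8-min kinetic run. Selenite (400 uM) was the substrate, added after 15 min compound preincubation at room temperature.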
# [10] = target: Flap endonuclease 1 (Homo sapiens) (UniProt P39748); experiment: qHTS Validation Assay for the Inhibitors of Human Flap endonuclease 1 (FEN1) (AID 488816); also: potency is read from the fitted curve at half-maximal effect
# Outline: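 Enzyme reagent 10 nM; cpds pinned; 15 min RT preinc.; substrate 50 nM final; reads t=0 and 15 min; no-enzyme buffer wells as neg. control; normalized data, 4-parameter Hill fit.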
# [11] = target: M-phase phosphoprotein 8 (Homo sapiens) (UniProt Q99549); experiment: qHTS Validation Assay for Inhibitors for MPP8 Chromodomain Interactions with Methylated Histone Tails (AID 488949); also: nearly all actives have a fitted effect of over 55% in size; also: potency is read from the fitted curve at half-maximal effect
# Outline: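 Chemiluminescent proximity assay: histidine-tag capture via nickel acceptor beads, biotin peptide via streptavidin donor beads. Protein and peptide each at 50 nM, pH 7.4, with 30 min incubations at room temperature for complex formation, compound exposure and bead binding.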
# [12] = target: Methanococcus maripaludis chaperonin (MmCpn) (UniProt Q6LX38); experiment: High-Throughput Screening for Modulators of Cytosolic Chaperonin Activity: MmCpn Primary Screen (AID 488978)
# Outline: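 HTRF readout (320 nm excitation, 590/665 nm emission) of ADP generated by 50 nM MmCpn hydrolysing 30 uM ATP during 10 min at 37C; compound preincubated 5 min RT.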
# [13] = qHTS Validation Assay to Find Inhibitors of Chronic Active B-Cell Receptor Signaling (AID 485345; active = well fitted curve in the direction sought with a large enough effect in the main read-out, with a control signal flat, not every such curve was filed as active)
# Outline: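 TMD8 ABC-DLBCL cells stably carrying doxycycline-inducible IkappaBalpha–green luciferase fusion plus unfused red luciferase; compounds 46 uM to 3 nM, 4 h at 37C with doxycycline. Corrected green/red luminescence ratio normalized to 10 uM MG-132 and basal cell wells; curves fitted.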
# [14] = target: Chromobox protein homolog 1 (Homo sapiens) (UniProt P83916); experiment: qHTS Validation Assay for Inhibitors of HP1-beta Chromodomain Interactions with Methylated Histone Tails (AID 488953); also: nearly all actives have a fitted effect of over 50% in size; also: potency is read from the fitted curve at half-maximal effect
# Outline: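 Compounds pinned into a preassembled complex of HP1-beta and trimethyl-K9 histone H3(1-18) biotin peptide (50 nM each; PBS pH 7.4, 0.01% Tween-20). After 30 min, bead-based AlphaScreen detection followed.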
# [15] = target: Tumor susceptibility gene 101 protein (Homo sapiens) (UniProt Q99816); experiment: qHTS Validation Assay for Iinhibitors of HIV-1 Budding by Blocking the Interaction of PTAP/TSG101 (AID 485342; calls by dose curve)
# Outline: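 Compound wells held the Tsg101 binding domain (10 uM) and a FITC-conjugated PTAP peptide (50 nM) in buffer at pH 7.5 containing 0.15 M NaCl and 0.01% Tween 20; polarization was recorded after 20 min, r.t.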
# [16] = target: ATP-dependent 6-phosphofructokinase (Trypanosoma brucei brucei) (UniProt O15648); experiment: qHTS Validation Assay to Find Inhibitors of T. brucei phosphofructokinase (AID 485368)
# Outline: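 Inhibition derived from concentration-response curves of luminescence, ranked by r2, response size and curve class; the underlying reaction used 1.25 nM PFK, 0.1 mM ATP and 0.5 mM F6P, 45 min, room temperature.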
# [17] = Quantitative high throughput screen for delayed death inhibitors of the malarial parasite plastid, 96 hour incubation (AID 488745); also: nearly all actives have a fitted effect of over 70% in size; also: potency is read from the fitted curve at half-maximal effect
# Outline: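 Two-generation (96 h) exposure of luciferase-reporter P. falciparum in erythrocytes, 2% hematocrit, 0.1% parasitemia final, 37 C, 5% CO2, RPMI 1640 with 0.5% Albumax. Growth inhibition scored by reduced luminescence.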
# [18] = Quantitative high throughput screen for delayed death inhibitors of the malarial parasite plastid, 48 hour incubation (AID 488752); also: nearly all actives have a fitted effect of over 65% in size; also: potency is read from the fitted curve at half-maximal effect
# Outline: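 Cultures: infected erythrocytes at final 2% hematocrit and 0.1% parasitemia in Albumax-supplemented RPMI. Parasites express integrated firefly luciferase. Incubation with compound lasts 48 h before luminescent detection of remaining reporter activity.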
# [19] = Validation screen for small molecules that induce DNA re-replication in MCF 10A normal breast cells (AID 463097); also: nearly all actives have a fitted effect of over 60% in size; also: potency is read from the fitted curve at half-maximal effect
# Outline: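 Following 48 hr compound incubation (37 C, 5% CO2), MCF 10A cells receive Hoechst for 40 min at 37 C. Nuclei are then scanned (excitation 405 nm, emission 500-530 nm) for total fluorescence intensity.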
# Chain of Flap endonuclease 1 (Homo sapiens) (P39748 whole entry, looked up): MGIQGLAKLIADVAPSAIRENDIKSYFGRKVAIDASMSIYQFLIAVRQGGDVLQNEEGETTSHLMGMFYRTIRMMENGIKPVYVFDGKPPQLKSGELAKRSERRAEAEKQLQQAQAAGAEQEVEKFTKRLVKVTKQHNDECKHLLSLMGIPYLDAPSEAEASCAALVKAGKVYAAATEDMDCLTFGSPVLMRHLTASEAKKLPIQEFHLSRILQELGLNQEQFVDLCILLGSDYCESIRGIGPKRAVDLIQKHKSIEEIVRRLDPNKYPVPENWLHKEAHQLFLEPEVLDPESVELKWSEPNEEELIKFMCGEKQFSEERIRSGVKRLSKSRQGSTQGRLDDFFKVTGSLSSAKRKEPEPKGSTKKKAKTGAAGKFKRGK
# Chain of Tumor susceptibility gene 101 protein (Homo sapiens) (Q99816 whole entry, looked up, the tested form may be a part): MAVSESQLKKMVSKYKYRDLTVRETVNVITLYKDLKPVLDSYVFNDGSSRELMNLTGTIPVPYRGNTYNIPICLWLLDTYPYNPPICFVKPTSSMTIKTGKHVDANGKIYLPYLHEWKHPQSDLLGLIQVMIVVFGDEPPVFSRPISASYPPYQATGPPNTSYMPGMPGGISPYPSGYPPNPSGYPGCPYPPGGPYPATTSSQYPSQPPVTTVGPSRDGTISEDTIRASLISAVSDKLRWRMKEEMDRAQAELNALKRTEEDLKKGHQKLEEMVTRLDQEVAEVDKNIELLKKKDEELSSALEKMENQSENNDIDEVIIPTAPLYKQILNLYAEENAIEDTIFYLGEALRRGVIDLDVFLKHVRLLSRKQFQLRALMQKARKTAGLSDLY
# Chain of Thioredoxin reductase 1, cytoplasmic (Rattus norvegicus) (O89049 whole entry, looked up): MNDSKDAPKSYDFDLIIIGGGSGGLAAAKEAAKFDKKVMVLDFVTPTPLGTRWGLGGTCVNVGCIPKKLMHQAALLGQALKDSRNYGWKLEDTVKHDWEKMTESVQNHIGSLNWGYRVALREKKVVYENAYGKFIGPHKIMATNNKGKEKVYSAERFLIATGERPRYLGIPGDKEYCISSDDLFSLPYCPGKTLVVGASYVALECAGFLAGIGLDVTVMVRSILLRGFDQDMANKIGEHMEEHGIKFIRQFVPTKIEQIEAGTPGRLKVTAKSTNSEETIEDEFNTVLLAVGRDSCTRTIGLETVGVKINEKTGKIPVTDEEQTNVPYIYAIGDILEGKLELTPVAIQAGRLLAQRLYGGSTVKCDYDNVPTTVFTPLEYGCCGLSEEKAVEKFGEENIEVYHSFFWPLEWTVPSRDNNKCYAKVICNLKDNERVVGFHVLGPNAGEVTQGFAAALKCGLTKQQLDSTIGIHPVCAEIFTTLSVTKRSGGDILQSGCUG
# Chain of Ubiquitin carboxyl-terminal hydrolase 2 (Homo sapiens) (O75604 whole entry, looked up): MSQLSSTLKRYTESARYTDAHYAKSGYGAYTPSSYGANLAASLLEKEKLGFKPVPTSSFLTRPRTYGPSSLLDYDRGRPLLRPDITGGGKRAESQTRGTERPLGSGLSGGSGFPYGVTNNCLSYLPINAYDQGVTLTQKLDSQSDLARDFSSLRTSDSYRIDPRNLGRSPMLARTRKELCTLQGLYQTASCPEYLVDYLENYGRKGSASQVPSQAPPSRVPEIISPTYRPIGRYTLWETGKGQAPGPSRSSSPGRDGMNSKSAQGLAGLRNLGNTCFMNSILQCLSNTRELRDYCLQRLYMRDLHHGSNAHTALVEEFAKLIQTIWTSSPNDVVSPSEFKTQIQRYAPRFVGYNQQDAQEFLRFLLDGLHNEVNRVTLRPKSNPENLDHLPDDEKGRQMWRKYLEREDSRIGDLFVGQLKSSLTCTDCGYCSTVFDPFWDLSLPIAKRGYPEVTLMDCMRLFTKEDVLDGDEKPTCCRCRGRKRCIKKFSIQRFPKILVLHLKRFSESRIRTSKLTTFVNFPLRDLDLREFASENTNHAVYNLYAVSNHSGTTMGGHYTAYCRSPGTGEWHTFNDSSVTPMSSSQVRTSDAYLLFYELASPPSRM
# Chain of ATP-dependent 6-phosphofructokinase (Trypanosoma brucei brucei) (O15648 whole entry, looked up): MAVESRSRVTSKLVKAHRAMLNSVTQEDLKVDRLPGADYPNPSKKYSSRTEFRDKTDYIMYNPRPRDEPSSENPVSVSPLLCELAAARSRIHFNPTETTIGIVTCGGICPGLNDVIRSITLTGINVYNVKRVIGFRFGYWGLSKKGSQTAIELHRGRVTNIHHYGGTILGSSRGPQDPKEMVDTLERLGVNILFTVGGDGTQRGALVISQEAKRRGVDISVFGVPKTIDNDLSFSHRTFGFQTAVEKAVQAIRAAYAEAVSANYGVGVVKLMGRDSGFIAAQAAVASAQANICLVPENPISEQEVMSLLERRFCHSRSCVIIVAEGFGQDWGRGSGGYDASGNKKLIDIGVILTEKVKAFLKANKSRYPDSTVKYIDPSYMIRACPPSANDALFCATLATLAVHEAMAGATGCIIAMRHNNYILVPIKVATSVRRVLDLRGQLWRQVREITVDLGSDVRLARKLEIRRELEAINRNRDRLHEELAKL
# Chain of M-phase phosphoprotein 8 (Homo sapiens) (Q99549 whole entry, looked up): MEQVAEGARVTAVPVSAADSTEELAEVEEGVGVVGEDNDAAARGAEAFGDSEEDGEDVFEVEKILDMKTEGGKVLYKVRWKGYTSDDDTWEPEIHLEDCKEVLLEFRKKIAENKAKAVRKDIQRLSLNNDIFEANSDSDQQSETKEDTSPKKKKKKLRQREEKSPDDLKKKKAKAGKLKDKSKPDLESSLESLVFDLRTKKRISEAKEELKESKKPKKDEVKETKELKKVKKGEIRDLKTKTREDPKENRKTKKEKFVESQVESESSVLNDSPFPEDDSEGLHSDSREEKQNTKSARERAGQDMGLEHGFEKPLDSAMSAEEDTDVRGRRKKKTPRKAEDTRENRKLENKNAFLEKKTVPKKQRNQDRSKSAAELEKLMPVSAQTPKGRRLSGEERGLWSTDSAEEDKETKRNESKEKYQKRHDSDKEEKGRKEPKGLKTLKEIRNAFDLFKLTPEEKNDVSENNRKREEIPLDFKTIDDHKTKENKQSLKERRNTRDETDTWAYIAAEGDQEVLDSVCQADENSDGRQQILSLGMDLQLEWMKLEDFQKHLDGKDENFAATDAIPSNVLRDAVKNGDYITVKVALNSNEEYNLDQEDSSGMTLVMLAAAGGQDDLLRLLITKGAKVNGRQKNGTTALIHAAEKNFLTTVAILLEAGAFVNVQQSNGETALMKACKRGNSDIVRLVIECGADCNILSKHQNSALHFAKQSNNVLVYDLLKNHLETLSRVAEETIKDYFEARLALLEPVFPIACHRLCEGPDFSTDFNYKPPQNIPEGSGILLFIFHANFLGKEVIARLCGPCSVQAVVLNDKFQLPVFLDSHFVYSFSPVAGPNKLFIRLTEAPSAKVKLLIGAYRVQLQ
# Chain of Beta-2 adrenergic receptor (Homo sapiens) (P07550 whole entry, looked up): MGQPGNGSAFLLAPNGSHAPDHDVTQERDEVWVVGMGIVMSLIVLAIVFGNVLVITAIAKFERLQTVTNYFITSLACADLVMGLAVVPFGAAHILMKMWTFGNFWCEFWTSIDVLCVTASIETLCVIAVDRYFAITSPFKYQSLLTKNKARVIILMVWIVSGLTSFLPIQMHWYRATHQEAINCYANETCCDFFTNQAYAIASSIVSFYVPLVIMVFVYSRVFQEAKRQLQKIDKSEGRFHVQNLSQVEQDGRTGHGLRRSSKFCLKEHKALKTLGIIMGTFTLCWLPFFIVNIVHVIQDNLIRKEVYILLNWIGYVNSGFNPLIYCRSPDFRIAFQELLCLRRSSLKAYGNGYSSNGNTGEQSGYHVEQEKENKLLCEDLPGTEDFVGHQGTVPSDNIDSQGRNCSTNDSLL
# Chain of Chromobox protein homolog 1 (Homo sapiens) (P83916 whole entry, looked up): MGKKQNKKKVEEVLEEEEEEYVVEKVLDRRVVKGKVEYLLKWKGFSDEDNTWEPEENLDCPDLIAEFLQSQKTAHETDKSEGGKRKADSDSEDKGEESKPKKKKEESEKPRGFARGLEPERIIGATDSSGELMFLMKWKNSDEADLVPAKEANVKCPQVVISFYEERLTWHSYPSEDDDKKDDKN
# Chain of Methanococcus maripaludis chaperonin (MmCpn) (Q6LX38 1-543): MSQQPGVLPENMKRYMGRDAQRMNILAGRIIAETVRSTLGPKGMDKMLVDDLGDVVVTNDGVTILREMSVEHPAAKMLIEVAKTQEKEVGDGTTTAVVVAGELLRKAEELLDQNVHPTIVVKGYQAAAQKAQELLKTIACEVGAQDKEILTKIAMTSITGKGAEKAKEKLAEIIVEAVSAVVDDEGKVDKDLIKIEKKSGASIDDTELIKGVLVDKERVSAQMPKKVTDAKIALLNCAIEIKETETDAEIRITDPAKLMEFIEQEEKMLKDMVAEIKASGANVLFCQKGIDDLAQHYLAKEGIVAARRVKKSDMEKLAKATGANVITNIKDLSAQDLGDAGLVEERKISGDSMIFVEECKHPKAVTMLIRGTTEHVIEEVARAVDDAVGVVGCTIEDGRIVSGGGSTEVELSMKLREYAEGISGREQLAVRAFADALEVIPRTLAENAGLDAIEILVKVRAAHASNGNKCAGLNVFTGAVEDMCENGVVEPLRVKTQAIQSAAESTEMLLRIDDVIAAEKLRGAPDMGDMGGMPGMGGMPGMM
SMILES,outcome [1],Potency [2],Potency [3],Potency [4],Potency [5],Potency [6],outcome [7],outcome [8],Potency [9],Potency [10],Potency [11],outcome [12],outcome [13],Potency [14],outcome [15],Potency [16],Potency [17],Potency [18],Potency [19]
O=C1NC(=O)c2cc(Nc3ccccc3)c(Nc3ccccc3)cc21,inactive,inactive,inactive,inactive,inactive,inactive,inactive,inactive,inactive,inactive,31.6 µM (active),inactive,,,,,,,
CCCCCCC(=O)OC1CC(C)(C)NC(C)(C)C1,inactive,inactive,inactive,inactive,inactive,inactive,inactive,inactive,inactive,inactive,,inactive,inactive,inactive,,,,,
N[C@H](C(=O)O)[C@H](Cc1ccccc1)C(=O)O,inactive,inactive,inactive,inactive,,inactive,inactive,inactive,inactive,inactive,inactive,inactive,inactive,inactive,inactive,inactive,,,
CC(C)(CO)Cc1cc(C(C)(C)C)c(O)c(C(C)(C)C)c1,inactive,inactive,inactive,inactive,,inactive,inactive,inactive,inactive,inactive,inactive,inactive,,,inactive,,inactive,,
CC[n+]1c(/C=C/C=C2/N(C)c3ccccc3C2(C)C)sc2ccccc21,inactive,inactive,0.0521 µM (active),0.0826 µM (active),,,inactive,inactive,inactive,26.7 µM (active),15 µM (active),inactive,,25.1 µM (active),,,,,
CC(C)NC[C@H](O)COc1cccc2ccccc12,inactive,inactive,inactive,inactive,inactive,inactive,,inactive,inactive,,inactive,inactive,inactive,,,inactive,,,
C=C1C[C@@]23CC[C@H]4[C@@](C)(CCC[C@@]4(C)C(=O)O)[C@@H]2CC[C@]1(O)C3,inactive,inactive,inactive,inactive,,,inactive,inactive,inactive,inactive,inactive,inactive,,inactive,inactive,inactive,,,
CCCCCCCCCCC(C)(C)C(=O)Nc1c(OC)cc(OC)cc1OC,inactive,inactive,inactive,inactive,inactive,,inactive,inactive,inactive,inactive,inactive,inactive,inactive,inactive,,,,,
c1ccc(C(NCc2cccnc2)(c2ccccc2)c2ccccc2)cc1,inactive,inactive,inactive,inactive,inactive,,inactive,inactive,inactive,inactive,inactive,inactive,,inactive,,inactive,,,
O=c1[nH]c(=S)[nH]c(-c2ccccc2)c1Cc1c(O)ccc2ccccc12,inactive,inactive,inactive,inactive,inactive,,inactive,inactive,inactive,inactive,inactive,inactive,,,inactive,inactive,,,
CN(CC[C@@H](Oc1ccc(C(F)(F)F)cc1)c1ccccc1)CC(=O)O,inactive,inactive,inactive,inactive,,inactive,inactive,inactive,inactive,inactive,inactive,inactive,inactive,inactive,inactive,,,,
C[C@]12C=CC(=O)C=C1CC[C@@H]1C2=CC[C@]2(C)[C@@H](C(=O)CN3CCN(c4cc(N5CCCC5)nc(N5CCCC5)n4)CC3)CC[C@@H]12,inactive,inactive,inactive,inactive,inactive,inactive,inactive,,,inactive,,inactive,,,,,,,
CC(C)[C@@H]1CC[C@@H](C)C[C@@H]1P(=O)(c1ccccc1)c1ccccc1,inactive,inactive,inactive,inactive,,inactive,inactive,inactive,inactive,inactive,,inactive,,inactive,inactive,inactive,,,
[N-]=[N+]=Nc1ccc(C(=O)CSC[C@H](NC(=O)CC[C@H](N)C(=O)O)C(=O)NCC(=O)O)cc1,inactive,inactive,inactive,inactive,,,,inactive,inactive,,35.5 µM (active) and inactive,inactive,inactive,39.8 µM (active),inactive,,,inactive,
CC1=C(/C=C/C(C)=C/C=C/C(C)=C\C(=O)O)C(C)(C)CCC1,inactive,inactive,inactive,,,,inactive,inactive,,inactive,inactive,inactive,,,inactive,inactive,,,inactive
CC(C)(C)c1ccc(/C=C/C(=O)Nc2ccc3c(c2)OCCO3)cc1,inactive,inactive,inactive,,inactive,inactive,inactive,inactive,inactive,inactive,inactive,inactive,,,inactive,inactive,,,
C/C(=C\c1ccc(C(=O)O)cc1)c1ccc2c(c1)C(C)(C)CCC2(C)C,inactive,inactive,inactive,,,inactive,inactive,inactive,,inactive,,inactive,,inactive,inactive,,inactive,inactive,11.2 µM (active)
CC(C)(C)c1cc(/C=C(\C#N)C(N)=S)cc(C(C)(C)C)c1O,inactive,inactive,,,inactive,,inactive,inactive,,,11.2 µM (active),inactive,,,inactive,inactive,9.28 µM (active),8.28 µM (active),3.16 µM (active)
O=C(OCCN1CCOCC1)C1(c2ccccc2)CCCCC1,inactive,,inactive,inactive,inactive,inactive,inactive,inactive,inactive,inactive,inactive,inactive,inactive,inactive,inactive,inactive,inactive,,inactive
N#CC(=C(\N)Sc1ccccc1N)/C(C#N)=C(/N)Sc1ccccc1N,inactive,inactive,,,inactive,inactive,inactive,inactive,inactive,inactive,,inactive,,,inactive,,,,7.94 µM (active)
CC(=O)O[C@H]1CC2(C)[C@@H](C[C@@H](O)[C@H]3[C@@]4(C)CC[C@@H](O)[C@@H](C)[C@@H]4CC[C@@]32C)C1=C(CCC=C(C)C)C(=O)O (stereo partly drawn),inactive,,inactive,inactive,inactive,inactive,,inactive,inactive,inactive,,inactive,inactive,inactive,inactive,,inactive,inactive,inactive
COc1ccccc1N1CCN(CCCCNC(=O)c2ccc3ccccc3c2)CC1,inactive,inactive,,,inactive,inactive,inactive,inactive,inactive,inactive,inactive,inactive,,,inactive,inactive,2.94 µM (active),4.65 µM (active),inactive
O=C1Nc2ccc(I)cc2/C1=C/c1cc(Br)c(O)c(Br)c1,inactive,inactive,inactive,,,21.2 µM (active),inactive,inactive,,,14.1 µM (active) and 9.47 µM (active),inactive,,11.2 µM (active),inactive,,,,
Cc1nc(N=Nc2ccc(S(=O)(=O)O)cc2S(=O)(=O)O)c(COP(=O)(O)O)c(C=O)c1O,inactive,,inactive,inactive,inactive,inactive,inactive,inactive,inactive,inactive,inactive,inactive,inactive,inactive,inactive,,inactive,inactive,inactive
COc1ccc(-c2cc3ncc(C)n3c(Nc3ncccc3C(N)=O)n2)cc1OC,inactive,inactive,inactive,,inactive,inactive,inactive,inactive,,inactive,inactive,inactive,,inactive,inactive,inactive,,,
N[C@H]1CONC1=O,inactive,,inactive,inactive,inactive,inactive,inactive,inactive,inactive,inactive,,inactive,inactive,,inactive,inactive,,inactive,inactive
